Test results from PubChem BioAssay (NCATS).
Results filed as inconclusive are left out. Calls of active or inactive are those of the source. Calls come from the whole dose curve; as a rule, active = well fitted curve in the direction sought with a large enough effect; inconclusive = small, poorly fitted or top-dose-only effect, or another doubt; inactive = no such curve, though single readings can be large; an effect the other way counts as inactive or inconclusive.

How the values were obtained:
NIH3T3 = experiment: qHTS assay to identify novel small-molecules to repurpose for Merkel cell carcinoma treatment (AID 1296009); conditions: MCC and control cell lines, CellTiter-Glo viability, 72 h; at 44.8 µM (top of the series) unless noted; note: nearly all actives have a fitted effect of over 60% in size
How it was run: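 qHTS format: cells treated with library compounds in DMSO across 8 (NPC) or 11 (MIPE) concentrations. Readout after 72 hr at 37 degree celsius was CellTiter-Glo luminescence.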

C33A = experiment: Primary qHTS to identify gynecologic anti-cancer compounds using libraries of approved drugs and bioactive compounds (AID 1345084); conditions: Gynecologic cancer cell panel viability, ATPlite luminescence, 48 h; series mostly up to 57.5 µM; note: % is set by controls: 0 for no effect and ±100 for the full control effect; nearly all actives have a fitted effect of over 55% in size
How it was run: (§1)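 ATP-based viability (ATPlite), 1,000 cells/well, 16 h pre-incubation, 48 h compound at 37 C, 5% CO2, 15 min RT before read.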

CAOV3 = experiment: as above; conditions: Gynecologic cancer cell panel viability, ATPlite luminescence, 48 h; series mostly up to 57.5 µM
How it was run: as §1

CASKI = experiment: as above; conditions: Gynecologic cancer cell panel viability, ATPlite luminescence, 48 h; series mostly up to 57.5 µM
How it was run: as §1

Es-2 = experiment: as above; conditions: Gynecologic cancer cell panel viability, ATPlite luminescence, 48 h; series mostly up to 57.5 µM
How it was run: as §1

HeLa = experiment: as above; conditions: Gynecologic cancer cell panel viability, ATPlite luminescence, 48 h; series mostly up to 57.5 µM
How it was run: as §1

Hek293T = experiment: as above; conditions: Gynecologic cancer cell panel viability, ATPlite luminescence, 48 h, control line for the selectivity index; series mostly up to 57.5 µM
How it was run: as §1

JEG-3 = experiment: as above; conditions: Gynecologic cancer cell panel viability, ATPlite luminescence, 48 h; series mostly up to 57.5 µM
How it was run: as §1

CC1(C)CC[C@]2(C(=O)O)CC[C@]3(C)C(=CCC4[C@@]5(C)C(=O)C[C@H](O)[C@@](C)(CO)C5CC[C@]43C)[C@@H]2C1 (stereo partly specified)
inactive: outcome (NIH3T3) inactive [at 17.4 µM] | Potency (C33A) | Potency (CAOV3) | outcome (CASKI) | Potency (Es-2) | Potency (HeLa) | Potency (Hek293T) | Potency (JEG-3)

COc1cc2nc(=NC(=O)c3cccnc3)n3c(c2cc1OC)NCC3
inactive: outcome (NIH3T3) | Potency (C33A) | Potency (CAOV3) | outcome (CASKI) | Potency (Es-2) | Potency (HeLa) | Potency (Hek293T) | Potency (JEG-3)

C=C1CCC2(OC1)OC1CC3C4CC=C5CC(O)CC(O[C@@H]6OC[C@H](OC(=O)C(O)C(C)CC)[C@H](O)[C@H]6O[C@@H]6O[C@@H](C)[C@H](O)[C@@H](O)[C@H]6O)C5(C)C4CCC3(C)C1C2C (stereo partly specified)
inactive: outcome (NIH3T3) inactive [at 9.27 µM] | activity change, negative = cytotoxicity (C33A) 4.8% [at 11.6 µM] | activity change, negative = cytotoxicity (CAOV3) 21.8% [at 11.6 µM] | activity change, negative = cytotoxicity (CASKI) 19.8% [at 11.6 µM] | activity change, negative = cytotoxicity (Es-2) -3.44% [at 11.6 µM] | activity change, negative = cytotoxicity (HeLa) 13.3% [at 11.6 µM] | activity change, negative = cytotoxicity (Hek293T) 16.6% [at 11.6 µM] | activity change, negative = cytotoxicity (JEG-3) 16.8% [at 11.6 µM]

CCOc1ncc(S(=O)(=O)N2CCN(CC)CC2)cc1-c1nc2c(CC)n(CCOC)nc2c(=O)[nH]1
inactive: outcome (NIH3T3) | Potency (C33A) | Potency (CAOV3) | outcome (CASKI) | Potency (Es-2) | Potency (HeLa) | Potency (Hek293T) | Potency (JEG-3)

CCC(CC)CC1(C(=O)Nc2ccccc2SC(=O)C(C)C)CCCCC1
inactive: outcome (NIH3T3) | Potency (C33A) | Potency (CAOV3) | outcome (CASKI) | Potency (Es-2) | Potency (HeLa) | Potency (Hek293T) | Potency (JEG-3)

Cc1ccc2nc(NC(=O)CSc3nc4c(c(=O)n3-c3ccc(F)cc3)SCC4)sc2c1
inactive: outcome (NIH3T3) | Potency (C33A) | Potency (CAOV3) | outcome (CASKI) | Potency (Es-2) | Potency (HeLa) | Potency (Hek293T) | Potency (JEG-3)

Oc1ccc(CC2NCCc3cc(O)c(O)cc32)cc1 (stereo unspecified)
inactive: outcome (NIH3T3) | Potency (C33A) | Potency (CAOV3) | outcome (CASKI) | Potency (Es-2) | Potency (HeLa) | Potency (Hek293T) | Potency (JEG-3)

C=C1CCC2C(C)(C)CC(O)CC2(C)C1CCC(C)CCOC(=O)CCC(=O)O (stereo unspecified)
inactive: outcome (NIH3T3) inactive [at 17.4 µM] | Potency (C33A) | Potency (CAOV3) | outcome (CASKI) | Potency (Es-2) | Potency (HeLa) | Potency (Hek293T) | Potency (JEG-3)

CCCCS(=O)(=O)NC(Cc1ccc(OCCCCC2CCNCC2)cc1)C(=O)O (stereo unspecified)
inactive: outcome (NIH3T3) | Potency (C33A) | Potency (CAOV3) | outcome (CASKI) | Potency (Es-2) | Potency (HeLa) | Potency (Hek293T) | Potency (JEG-3)

COc1cc(/C=C/C(=O)O[C@@H]2C[C@@](O)(C(=O)O)C[C@@H](O)[C@@H]2O)ccc1O
inactive: outcome (NIH3T3) | Potency (C33A) | Potency (CAOV3) | outcome (CASKI) | Potency (Es-2) | Potency (HeLa) | Potency (Hek293T) | Potency (JEG-3)

C=C1C(=O)OC2CC(COC(=O)C(C)C)=C(C(C)CCCOC(C)=O)[C@@H](OC(C)=O)C12 (stereo partly specified)
inactive: outcome (NIH3T3) inactive [at 17.4 µM] | Potency (C33A) | Potency (CAOV3) | outcome (CASKI) | Potency (Es-2) | Potency (HeLa) | Potency (Hek293T) | Potency (JEG-3)

COC(=O)C1=COC(O[C@@H]2O[C@H](CO)[C@@H](O)[C@H](O)[C@H]2O)C2C(C)C(=O)CC12 (stereo partly specified)
inactive: outcome (NIH3T3) | Potency (C33A) | Potency (CAOV3) | outcome (CASKI) | Potency (Es-2) | Potency (HeLa) | Potency (Hek293T) | Potency (JEG-3)

CC1=C(CCC(C)O[C@@H]2O[C@H](CO)[C@@H](O)[C@H](O)[C@H]2O)C(C)(C)CC(O)C1 (stereo partly specified)
inactive: outcome (NIH3T3) | Potency (C33A) | Potency (CAOV3) | outcome (CASKI) | Potency (Es-2) | Potency (HeLa) | Potency (Hek293T) | Potency (JEG-3)

CC1CC=C2C1CC1(O)C(=O)CC2(C)C1(C)CO (stereo unspecified)
inactive: outcome (NIH3T3) | Potency (C33A) | Potency (CAOV3) | outcome (CASKI) | Potency (Es-2) | Potency (HeLa) | Potency (Hek293T) | Potency (JEG-3)

C/C=C(\C)C(=O)OC[C@H]1O[C@@H](O[C@H]2[C@@H](O[C@H]3O[C@H](COC(=O)/C(C)=C/C)[C@@H](O)[C@H](O)[C@H]3O[C@@H]3O[C@H](COC(=O)/C(C)=C/C)[C@@H](O)[C@H](OC(=O)/C(C)=C/C)[C@H]3O)O[C@H](COC(=O)/C(C)=C/C)[C@@H](O)[C@@H]2O)[C@H](O)[C@@H](O)[C@@H]1O
inactive: outcome (NIH3T3) inactive [at 9.27 µM] | activity change, negative = cytotoxicity (C33A) -2.71% [at 11.6 µM] | activity change, negative = cytotoxicity (CAOV3) -1.73% [at 11.6 µM] | activity change, negative = cytotoxicity (CASKI) 3.51% [at 11.6 µM] | activity change, negative = cytotoxicity (Es-2) 2.21% [at 11.6 µM] | activity change, negative = cytotoxicity (HeLa) -5.02% [at 11.6 µM] | activity change, negative = cytotoxicity (Hek293T) -12.9% [at 11.6 µM] | activity change, negative = cytotoxicity (JEG-3) -4.46% [at 11.6 µM]

C=C1C(OC(C)=O)CCC2(C)CCC(C(C)(C)O)CC12 (stereo unspecified)
inactive: outcome (NIH3T3) | Potency (C33A) | Potency (CAOV3) | outcome (CASKI) | Potency (Es-2) | Potency (HeLa) | Potency (Hek293T) | Potency (JEG-3)

C=C(C)[C@@H]1CC[C@]2(CO)CC[C@]3(C)[C@H](CC[C@@H]4[C@@]5(C)CC[C@H](O)C(C)(C)[C@@H]5CC[C@]43C)[C@@H]12
inactive: outcome (NIH3T3) inactive [at 17.4 µM] | Potency (C33A) | Potency (CAOV3) | outcome (CASKI) | Potency (Es-2) | Potency (HeLa) | Potency (Hek293T) | Potency (JEG-3)

C[C@@H]1O[C@@H](O[C@H]2[C@H](OC(=O)[C@]34CCC(C)(C)C[C@H]3C3=CCC5[C@@]6(C)C[C@@H](O)[C@@H](O[C@@H]7O[C@H](CO)[C@@H](O)[C@H](O)[C@H]7O)[C@@](C)(CO)C6[C@H](O)C[C@@]5(C)[C@]3(C)CC4)OC[C@H](O)[C@@H]2O)[C@H](O)[C@H](O[C@@H]2OC[C@](O)(CO)[C@H]2O)[C@H]1O[C@@H]1OC[C@@H](O)[C@H](O[C@H]2O[C@H](C)[C@@H](O)[C@H](O)[C@@H]2O)[C@H]1O (stereo partly specified)
inactive: outcome (NIH3T3) inactive [at 9.27 µM] | activity change, negative = cytotoxicity (C33A) 7.61% [at 6.55 µM] | activity change, negative = cytotoxicity (CAOV3) 0.345% [at 6.55 µM] | activity change, negative = cytotoxicity (CASKI) 0.644% [at 6.55 µM] | activity change, negative = cytotoxicity (Es-2) -2.14% [at 6.55 µM] | activity change, negative = cytotoxicity (HeLa) 14.1% [at 6.55 µM] | activity change, negative = cytotoxicity (Hek293T) 4.59% [at 6.55 µM] | activity change, negative = cytotoxicity (JEG-3) 14.8% [at 6.55 µM]

CC/C=C/C(O)C(O)C1=C(C)C(=O)C2(O1)C(=O)NC(OC)(C(=O)c1ccccc1)C2O (stereo unspecified)
inactive: outcome (NIH3T3) inactive [at 17.4 µM] | Potency (C33A) | Potency (CAOV3) | outcome (CASKI) | Potency (Es-2) | Potency (HeLa) | Potency (Hek293T) | Potency (JEG-3)

C/C(=C\C1CCC(C)C2CCC3(C)OC123)C(=O)O (stereo unspecified)
inactive: outcome (NIH3T3) | Potency (C33A) | Potency (CAOV3) | outcome (CASKI) | Potency (Es-2) | Potency (HeLa) | Potency (Hek293T) | Potency (JEG-3)

Cc1nnc(-c2sc(NC(=O)[C@H](C(C)C)n3c(=O)[nH]c4ccccc4c3=O)nc2C)o1
inactive: outcome (NIH3T3) | Potency (C33A) | Potency (CAOV3) | outcome (CASKI) | Potency (HeLa) | Potency (Hek293T) | Potency (JEG-3)

C=C(C(=O)O)[C@@H]1CC[C@@]2(C)CC[C@@H](O)C(=C)C2C1 (stereo partly specified)
inactive: outcome (NIH3T3) | Potency (C33A) | Potency (CAOV3) | outcome (CASKI) | Potency (Es-2) | Potency (HeLa) | Potency (Hek293T) | Potency (JEG-3)

CC(C/C=C/C(C)(C)O)C1CCC(C)(O)C(O)C1 (stereo unspecified)
inactive: outcome (NIH3T3) | Potency (C33A) | Potency (CAOV3) | outcome (CASKI) | Potency (Es-2) | Potency (HeLa) | Potency (Hek293T) | Potency (JEG-3)

COc1cc(C(C)=O)ccc1O[C@@H]1O[C@H](CO[C@@H]2OC[C@@H](O)[C@H](O)[C@H]2O)[C@@H](O)[C@H](O)[C@H]1O
inactive: outcome (NIH3T3) inactive [at 17.4 µM] | Potency (C33A) | Potency (CAOV3) | outcome (CASKI) | Potency (HeLa) | Potency (Hek293T) | Potency (JEG-3)

C=C1CCC2[C@@](C)(C(=O)O)CCC[C@@]2(C)[C@@H]1CCc1ccoc1 (stereo partly specified)
inactive: outcome (NIH3T3) | Potency (C33A) | Potency (CAOV3) | outcome (CASKI) | Potency (Es-2) | Potency (HeLa) | Potency (Hek293T) | Potency (JEG-3)

O=S(=O)(O)c1ccc(Nc2ncnc3c2ncn3[C@@H]2O[C@H](CO)[C@@H](O)[C@H]2O)cc1
inactive: outcome (NIH3T3) | Potency (C33A) | Potency (CAOV3) | outcome (CASKI) | Potency (Es-2) | Potency (HeLa) | Potency (Hek293T) | Potency (JEG-3)
